# Screening results: PubChem, several laboratories
# PAFAH1B2 FP inh: inhibitors of human PAFAH1B2 | 340,000 compounds, 1.2% hits | inhibition, % at 3.39 µM | recombinant PAFAH1B2, FP-rhodamine activity probe, fluorescence polarization;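 active means inhibition above the mean of all tested compounds plus 3 SD, cut at about 24% in these data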;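 further: 0% = enzyme with DMSO and 100% = wells lacking PAFAH1B2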
# pPAFAH inh: pPAFAH (human) enzyme inhibition. Q13093. recombinant pPAFAH, FP-rhodamine probe fluorescence polarization. inhibition, % at 3.39 µM. 330,000 compounds, 1.5% hits. AID 463082;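 active means inhibition above the mean inhibition across the screen plus 3 SD, cut at about 25% in these data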;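 further: inhibitors block binding of the rhodamine activity-based probe so polarization drops; 0% = enzyme with DMSO and 100% = wells lacking pPAFAH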
# PfM18AAP inh: blocks P. falciparum M18 aspartyl aminopeptidase; recombinant PfM18AAP, H-Glu-NHMec fluorogenic cleavage; inhibition, % at 7.35 µM; 290,000 compounds, 1.2% hits; AID 1822;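 active means inhibition above the campaign mean inhibition over all tested compounds plus 3 SD, cut at about 28% in these data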;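 further: 0% = plate median of test compound wells and 100% = 2 mM ZnCl2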
# PAFAH1B3 inh: blocks human PAF acetylhydrolase 1B catalytic subunit 3. AID 492972. inhibition, % at 3.39 µM. recombinant PAFAH1B3, FP-rhodamine probe, fluorescence polarization. 340,000 compounds, 0.28% hits. Q15102;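 active means inhibition above the screen-wide average of all tested compounds plus 3 SD, cut at about 25% in these data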;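 further: 0% = enzyme with DMSO only and 100% = wells lacking PAFAH1B3 protein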
# PAFAH2 inh: inhibitors of human PAFAH2 | Q99487 | recombinant PAFAH2, FP-rhodamine activity probe, fluorescence polarization | inhibition, % at 3.39 µM | 340,000 compounds, 0.99% hits;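 active means inhibition above the mean over all tested compounds plus 3 SD, cut at about 30% in these data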;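 further: inhibitors block probe labeling of enzyme so polarization drops; 0% = enzyme with DMSO and 100% = wells lacking PAFAH2 protein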
# Pemphigus Ab inh: human desmoglein-3 autoantibody binding inhibition; P32926; DSG3-coupled beads, scFv-anti-DSG3-GFP binding, flow cytometry; hits give low values; binding (percent of control), % at 10 µM; 310,000 compounds, 0.48% hits; AID 588358;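 active means binding more than 3 SD below its plate's average and above zero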;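 further: hits lower antibody fragment binding to DSG3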
# Target sequence (P32926 whole entry, looked up, the tested form may be a part): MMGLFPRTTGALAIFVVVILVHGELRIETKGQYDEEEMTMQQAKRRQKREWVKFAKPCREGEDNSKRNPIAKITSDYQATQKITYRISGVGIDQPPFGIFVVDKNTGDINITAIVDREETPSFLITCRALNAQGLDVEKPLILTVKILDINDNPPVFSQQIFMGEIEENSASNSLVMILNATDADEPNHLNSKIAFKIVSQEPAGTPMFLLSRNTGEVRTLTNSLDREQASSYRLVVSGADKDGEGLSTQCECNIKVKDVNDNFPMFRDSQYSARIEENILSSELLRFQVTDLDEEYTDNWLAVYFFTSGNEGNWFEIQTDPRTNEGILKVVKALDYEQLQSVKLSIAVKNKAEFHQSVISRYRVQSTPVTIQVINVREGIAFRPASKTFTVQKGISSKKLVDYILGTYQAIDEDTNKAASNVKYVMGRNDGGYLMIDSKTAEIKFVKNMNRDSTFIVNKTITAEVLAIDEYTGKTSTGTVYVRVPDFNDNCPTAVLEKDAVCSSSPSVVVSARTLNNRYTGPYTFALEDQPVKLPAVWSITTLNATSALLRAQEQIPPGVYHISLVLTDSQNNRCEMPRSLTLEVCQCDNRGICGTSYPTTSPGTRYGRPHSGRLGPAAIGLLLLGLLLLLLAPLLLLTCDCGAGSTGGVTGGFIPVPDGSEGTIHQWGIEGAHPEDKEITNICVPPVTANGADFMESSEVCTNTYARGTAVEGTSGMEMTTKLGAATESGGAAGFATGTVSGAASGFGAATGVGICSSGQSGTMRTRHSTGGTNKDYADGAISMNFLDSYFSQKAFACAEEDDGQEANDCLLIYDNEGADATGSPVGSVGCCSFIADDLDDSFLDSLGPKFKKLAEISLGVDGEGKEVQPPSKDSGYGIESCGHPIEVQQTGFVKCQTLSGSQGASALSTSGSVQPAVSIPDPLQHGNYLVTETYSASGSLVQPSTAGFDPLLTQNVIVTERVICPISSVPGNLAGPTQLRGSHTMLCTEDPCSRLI
# PAFAH2 confirm: confirmation of human PAFAH2 inhibitors; recombinant PAFAH2, FP-rhodamine activity probe, fluorescence polarization; shares compounds with PAFAH2 inh; inhibition, % at 3.39 µM; 2,300 compounds, 65% hits; AID 493030;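 active means mean inhibition over three repeats above a set limit taken from the earlier primary screen, cut at about 30% in these data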;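 further: inhibitor blocks binding of rhodamine activity probe so polarization falls; 0% = enzyme with DMSO and 100% = wells lacking PAFAH2 protein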
# * marks the source's active call; other numbers are inactive results; / = not tested or not shown. Hits are enriched below; roughly 3.8% of the tested compounds scored in any of these assays.
SMILES,PAFAH1B2 FP inh,pPAFAH inh,PfM18AAP inh,PAFAH1B3 inh,PAFAH2 inh,Pemphigus Ab inh,PAFAH2 confirm
CCC(CC)NC(=O)COC(=O)c1ccc(OCC(=O)Nc2ccccc2OC)c(OC)c1,-6.4,-0.7,-5.1,2.9,59.7*,100.4,63.4*
O=C1[C@@H]2Cc3c([nH]c4ccccc34)CN2C(=O)CN1CCCCCO,-1.2,-2.5,7.3,3.2,1.6,109.4,/
O=C1CCCC2=C1C(c1cccc(O)c1)C1=C(N2)c2ccccc2C1=O (configuration not stated),-1.9,4.4,0.1,-0.8,29.7*,101.2,10.1
CC1CC(=O)Nc2ccccc2N1C(=O)CSc1ncnc2sccc12 (configuration not stated),-0.9,3.9,/,5.8,11.7,101.3,/
CSc1ccc(/C=C/C(=O)OCC(=O)N2CCN(c3ccccc3)CC2)cc1,0.0,/,/,-2.0,3.3,95.9,/
Cc1cc(C(=O)OCC(=O)Nc2ccc(F)c(F)c2F)c(C)o1,6.2,8.8,-10.8,3.4,51.7*,110.7,49.5*
O=C(COC(=O)c1cccs1)Nc1cccc(Cl)c1,8.2,5.5,/,7.0,91.2*,/,89.1*
Cc1noc(C)c1COC(=O)COc1ccc(C#N)cc1,-2.7,-4.4,-13.3,3.5,-0.7,93.3,/
Cc1nc(Cc2nnc(SC(C)C(=O)Nc3ccccc3)o2)cs1 (configuration not stated),/,/,/,/,/,93.7,/
N#Cc1ccccc1S(=O)(=O)N1CCN(Cc2cc3c(cc2Br)OCCO3)CC1,/,/,/,/,/,103.6,/
CC(=O)NC(Cc1ccc(F)cc1)C(=O)NC1CCN(C(=O)Nc2ccc(F)cc2)CC1 (configuration not stated),7.9,3.2,2.4,5.3,1.6,/,/
COCC(C)n1c(C)cc(C(=O)Cn2nc(C(=O)O)c3ccccc3c2=O)c1C (configuration not stated),1.7,-7.7,-4.8,0.1,-8.0,115.8,/
CCOC(=O)c1nc(NCCc2ccccc2)sc1C,7.2,9.3,0.1,5.3,-0.6,98.4,/
Cc1cc(CN2CCC(n3nccc3NC(=O)c3ccccc3Cl)CC2)cc(C)c1O,1.0,0.0,-3.4,2.2,4.2,106.8,/
O=C(Nc1ccccc1)c1ccccc1NS(=O)(=O)c1ccc(Cl)s1,20.5,6.9,-3.0,2.8,70.7*,125.6,75.2*
COC(=O)c1cn(C(=O)c2ccc3c(c2)OCO3)c2ccccc12,/,/,/,/,/,102.9,/
O=C(COC(=O)c1ccc(CO)cc1)NCc1cccs1,0.2,-3.0,-8.5,5.5,42.6*,102.4,34.6*
O=C(O/N=C1\CCS(=O)(=O)c2sccc21)C1CC1,-0.8,7.2,1.3,2.4,81.3*,98.3,84.1*
C[C@H]1CN([C@@H](C)CO)C(=O)CCCn2nncc2CO[C@@H]1CN(C)S(=O)(=O)c1cccc(F)c1,/,/,/,/,/,105.8,/
CC(C)=CC(=O)OCC(=O)Nc1cccc([N+](=O)[O-])c1,2.4,-2.1,9.7,2.2,76.1*,99.3,74.9*
CCCCNC(=O)COC(=O)c1ccc(SC)cc1OC,4.5,11.7,2.3,6.7,45.9*,106.5,22.7
C=C(C)C(=O)N1CCN(C(=O)C(=C)C)c2ccccc21,-0.1,/,/,8.3,-5.2,98.1,/
O=C(COC(=O)c1cccs1)NCc1ccco1,0.2,11.1,/,5.7,45.5*,99.3,28.9
NC(=O)CN1C(=O)C(=O)N(Cc2ccc(Cl)cc2)C1=O,0.8,2.4,4.7,1.1,-2.8,95.4,/
COc1cc(N)c(Cl)cc1C(=O)OCC(=O)N1CCc2ccccc21,2.6,2.4,/,-0.5,33.4*,106.4,18.4
Cc1ccc(NC(=O)COC(=O)c2ccn(C)n2)cc1,1.0,2.7,3.7,-1.2,67.6*,102.0,63.0*
CCN(CC)S(=O)(=O)c1ccc(O)c(C(=O)OCC(=O)NC2CCCC2)c1,6.0,6.9,-4.8,6.8,18.6,106.9,/
COCCn1c(C)cc(C(=O)COC(=O)c2ccc3c(c2)NC(=O)CS3)c1C,3.4,5.5,7.5,5.9,2.9,/,/
O=C(CNS(=O)(=O)c1ccccc1)OCC(=O)c1ccc(Br)cc1,21.4,9.3,-6.0,4.8,8.5,/,/
